PubChem BioAssay (NCATS)
Values joined by “and” are separate entries in the source; they are usually repeats but may differ in a detail not shown here. Equal values may be shown once. Results filed as inconclusive are left out. Active and inactive are the calls of the source. The call rests on the fitted dose curve; in most records, active means well fitted curve in the direction sought with a large enough effect; inconclusive means small, poorly fitted or top-dose-only effect, or another doubt; inactive means no such curve, though single readings can be large; an effect the other way counts as inactive or inconclusive.

How the values were obtained:
[1] = target: Cellular tumor antigen p53 (Homo sapiens) (UniProt P04637); experiment: Primary qHTS for small molecule compounds that upregulate eGFP-tagged delta133p53alpha (in N-terminal) cells. (AID 2060322); conditions: NCI-H358 eGFP-delta133p53alpha fluorescence, 24 h; activation: hits give high values; further: nearly all actives have a fitted effect of over 75% in size; further: potency means the concentration at half of the fitted maximal effect;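 on activation: cells pre-induced with doxycycline then dosed without doxycycline; series mostly up to about 56 µM; 0% = DMSO vehicle and 100% = reference activator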
Cellular tumor antigen p53 (Homo sapiens), sequence (P04637 whole entry, looked up): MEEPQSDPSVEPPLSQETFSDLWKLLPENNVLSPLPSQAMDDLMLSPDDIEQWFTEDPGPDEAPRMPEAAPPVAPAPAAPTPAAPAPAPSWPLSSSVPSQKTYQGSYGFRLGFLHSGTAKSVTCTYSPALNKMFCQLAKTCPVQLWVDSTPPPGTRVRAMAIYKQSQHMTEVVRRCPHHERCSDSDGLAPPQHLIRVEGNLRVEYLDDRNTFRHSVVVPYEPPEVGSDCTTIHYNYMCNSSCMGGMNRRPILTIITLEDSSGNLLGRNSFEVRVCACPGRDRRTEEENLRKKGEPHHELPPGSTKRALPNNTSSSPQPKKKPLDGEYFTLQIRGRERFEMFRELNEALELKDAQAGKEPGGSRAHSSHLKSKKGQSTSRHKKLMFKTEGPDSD
Summary of the method: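 NCI-H358 cells pre-induced 24 h with 10 ng/ml doxycycline for eGFP-delta133p53alpha, plated dox-free and exposed 24 h at 37C to titrated compounds. Fixed, Hoechst-stained; gated GFP peak intensity by laser scanning cytometry, normalized to DMSO (0%) and 57.5 uM 5-azacytidine (100%).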

[2] = target: Aldehyde dehydrogenase, mitochondrial (Homo sapiens) (UniProt P05091); experiment: qHTS for Inhibitors of the Aldehyde Dehydrogenase Family (ALDH2) Primary screen (AID 2061308);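 further: plate controls were vehicle for no effect and reference inhibitor for full effect; nearly all actives have a fitted effect of over 55% in size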
[3] = target: Retinaldehyde dehydrogenase 3 (Homo sapiens) (UniProt P47895); experiment: qHTS for Inhibitors of the Aldehyde Dehydrogenase Family (ALDH1A3) Primary screen (AID 2061315);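 further: plate controls were DMSO vehicle for no effect and reference inhibitor for full effect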
[4] = BET inhibitor-based combinations targeting novel dependencies in MECOM-rearranged (r) AML: MV-4-11 cell line (AID 2202233); further: potency means the concentration at half of the fitted maximal effect; nearly all actives have a fitted effect of over 45% in size
Summary of the method: (§1)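 Seeding density was 500 cells/well, and drug exposure lasted 48 hr under standard culture conditions. Read-out used CellTiter-Glo reagent with a 15 min room-temperature incubation before luminescence measurement; AUC and Z-AUC summarize the normalized responses.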

[5] = BET inhibitor-based combinations targeting novel dependencies in MECOM-rearranged (r) AML: HNT-34 cell line (AID 2202234); further: potency means the concentration at half of the fitted maximal effect; nearly all actives have a fitted effect of over 35% in size
Summary of the method: as §1

[6] = BET inhibitor-based combinations targeting novel dependencies in MECOM-rearranged (r) AML: UCSD-AML1 cell line (AID 2202235); further: nearly all actives have a fitted effect of over 40% in size; further: potency means the concentration at half of the fitted maximal effect
Summary of the method: as §1

[7] = BET inhibitor-based combinations targeting novel dependencies in MECOM-rearranged (r) AML: AML-191 cell line (AID 2202236; further: potency means the concentration at half of the fitted maximal effect; nearly all actives have a fitted effect of over 35% in size)
Summary of the method: (§2)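 Readout: CellTiter-Glo luminescence. Exposure: 48 h, 11 concentrations, 500 cells/well. Metric: AUC and within-line Z-AUC after DMSO/empty-well normalization.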

[8] = BET inhibitor-based combinations targeting novel dependencies in MECOM-rearranged (r) AML: OCI-AML3 cell line (AID 2202232); conditions: Potency: OCI-AML3 viability; further: nearly all actives have a fitted effect of over 35% in size; further: potency means the concentration at half of the fitted maximal effect
Summary of the method: as §2

[9] = BET inhibitor-based combinations targeting novel dependencies in MECOM-rearranged (r) AML: AML-194 cell line (AID 2202237; further: nearly all actives have a fitted effect of over 40% in size; further: potency means the concentration at half of the fitted maximal effect)
Summary of the method: as §2

Cc1cc(F)c(C(=O)Nc2cccc(-c3nncn3C(C)C)n2)cc1-n1cnc(C2CC2)c1
inactive: activation [1] 35% | Potency [2] | Potency [3]
active: Potency [4] 10.5 µM | Potency [5] 20.9 µM | Potency [6] 16.6 µM | Potency [7] 18.6 µM

CC1(C)CN(C(=O)c2ccc(-c3cccc4nc(NC(=O)C5CC5)nn34)cc2)C1
active: Potency [5] 18.6 µM
inactive: activation [1] 5% | Potency [2] | Potency [3] | Potency [8] | Potency [9]

CNC(=O)c1nn(C)c2c1C(C)(C)Cc1cnc(Nc3ccc(N4CCN(C)CC4)cc3)nc1-2
active: Potency [1] 38.5 µM and 9.53 µM | Potency [4] 0.132 µM | Potency [5] 0.263 µM | Potency [6] 0.934 µM | Potency [7] 1.18 µM
inactive: Potency [2] | Potency [3]

Nc1nc(Nc2ccc(S(N)(=O)=O)cc2)nn1C(=O)c1c(F)cccc1F
inactive: Potency [2] | Potency [3]
active: Potency [1] 24.3 µM and 9.53 µM | Potency [8] 2.95 µM | Potency [5] 2.95 µM | Potency [6] 2.09 µM | Potency [7] 2.35 µM | Potency [9] 3.72 µM

CC(C)(C)c1cc(NC(=O)Nc2ccc(-c3cn4c(n3)sc3cc(OCCN5CCOCC5)ccc34)cc2)no1
inactive: activation [1] 10.5% and 25% | Potency [2] | Potency [3] | Potency [6]
active: Potency [8] 4.68 µM | Potency [4] 0.003 µM | Potency [7] 4.68 µM | Potency [9] 14.8 µM

CC(C)(C)Sc1c(CC(C)(C)C(=O)O)n(Cc2ccc(Cl)cc2)c2ccc(OCc3ccc4ccccc4n3)cc12
inactive: activation [1] 0% | Potency [2] | Potency [3]
active: Potency [4] 26.3 µM | Potency [5] 26.3 µM
